Measured values reported in PubChem BioAssay (Tox21).
“And” between values parts separate entries of the source, which are not always exact repeats. Equal entries are not always repeated. Results filed as inconclusive are left out. The source made the active and inactive calls. The call rests on the fitted dose curve; in most records, active means well fitted cell-killing curve with a large enough effect in the repeat runs; inconclusive means weak or mixed curves, or effect the other way; inactive means flat fitted curve, though single readings scatter.

assay: Human pregnane X receptor (PXR) small molecule agonists, qHTS cell viability counter screen (AID 1346977); settings: PXR-Luc HepG2 viability, CellTiter-Fluor, 24 h; series mostly up to 92.4 µM; activity change, negative = cytotoxicity: at the top concentration; further: nearly all actives have a fitted effect of over 50% in size
Text: U.S. Tox21 Program National Center for Advancing Translational Sciences [NCATS] NIH Chemical Genomics Center [NCGC] U.S. Environmental Protection Agency [EPA] National Institutes of Environmental Health Sciences [NIEHS] National Toxicology Program [NTP] U.S. Food and Drug Administration [FDA] Tox21 Assay Overview: The human pregnane X receptor (hPXR) regulates the expression of several drug metabolizing enzymes and induction of these proteins is a major mechanism for developing drug resistance in cancer. One such key enzyme catalyzing the drug metabolism is cytochrome P450 3A4 (CYP3A4). Changes in CYP3A4 expression affect drug metabolism, thereby reducing the therapeutic efficacy and altering toxicological response to a drug and which finally causes adverse drug interaction. To screen Tox21 libraries for compounds that activate hPXR-mediated CYP3A4 gene expression, PXR-Luc HepG2 cells were used. Also cytotoxicity of the compounds was tested in parallel by measuring the cell viability using CellTiter-Fluor assay system in the same wells.
Tox21 Assay Protocol Summary: PXR-Luc HepG2 cells were dispensed at 2,000 per well in 5uL of assay medium containing 5% charcoal-stripped FBS into white solid bottom 1536-well plates (Corning Life Sciences, Corning, NY) using a Multidrop Combi (Thermo Scientific, Waltham, MA) dispenser. The assay plates were incubated at 37 C and 5% CO2 for 5hr, and then 23nL of compounds dissolved in DMSO and positive control were transferred using a Pintool station (Wako, San Diego, CA). The assay plates were incubated at 37C and 5% CO2 for 24hr. For cytotoxicity read, after 23hr incubation at 37C, 1uL CellTiter-Fluor reagent (Promega Corporation, Madison, WI) was added to each well of the assay plates using Flying Reagent Dispenser (FRD, Aurora Discovery, San Diego, CA). After 1hr incubation at 37C and 5% CO2, the fluorescence signal was quantified using a ViewLux plate reader (PerkinElmer, Shelton, CT).
On the % scale 0 is the no-effect control and ±100 the full control effect; potency means the concentration at half of the fitted maximal effect.

SMILES	Potency	activity change, negative = cytotoxicity
CC(=O)N[C@@H](CS)C(=O)O	inactive	
COc1ccc(Cc2cnc(N)nc2N)cc1OC		2.12% [at 42.5 µM] (inactive)
NNCCc1ccccc1	inactive	
O=C1CC2(CCCC2)CC(=O)N1CCCCN1CCN(c2ncccn2)CC1		-2.95% [at 42.5 µM] (inactive)
O=C1Nc2ccccc2C1(c1ccc(O)cc1)c1ccc(O)cc1	inactive	
CC(N)=O		8.53% [at 240 µM] (inactive)
c1ccc2cc3c(ccc4ccccc43)cc2c1	inactive	
Nc1nc2ccccc2[nH]1	inactive	
CC1=CC(=O)c2ccccc2C1=O	43.3 µM (active)	
CCN(CC)C(=O)Nc1ccc(OCC(O)CNC(C)(C)C)c(C(C)=O)c1 (stereo not given)		0.42% [at 42.5 µM] (inactive)
CCN(CC)CCOc1ccc(/C(=C(\Cl)c2ccccc2)c2ccccc2)cc1	39.4 µM (active) and 26.6 µM (active)	
CCC[C@H](N[C@@H](C)C(=O)N1[C@H](C(=O)O)C[C@@H]2CCCC[C@@H]21)C(=O)OCC	inactive	
O=c1n(CC2CO2)c(=O)n(CC2CO2)c(=O)n1CC1CO1 (stereo not given)	50.1 µM (active) and 54.5 µM (active)	
CCc1cc(C(C)(C)C)c(O)c(C(C)(C)C)c1	inactive	
COc1ccc(CCN2CCC(Nc3nc4ccccc4n3Cc3ccc(F)cc3)CC2)cc1	3.94 µM (active) and 13.3 µM (active)	
C#CC(C)(CC)OC(=O)c1ccccc1C(=O)O (stereo not given)		9.27% [at 42.5 µM] (inactive)
Cc1c(O)cccc1C(=O)N[C@@H](CSc1ccccc1)[C@H](O)CN1C[C@H]2CCCC[C@H]2C[C@H]1C(=O)NC(C)(C)C	16.8 µM (active) and 13.3 µM (active)	
Nc1cc(Cl)c(-c2cc(Cl)c(N)cc2Cl)cc1Cl	50.1 µM (active) and 68.6 µM (active)	
O=C(O[C@@H]1Cc2c(O)cc(O)cc2O[C@@H]1c1cc(O)c(O)c(O)c1)c1cc(O)c(O)c(O)c1	35.5 µM (active)	
CC(C(O)c1ccc(O)cc1)N1CCC(Cc2ccccc2)CC1 (stereo not given)		-19.1% [at 42.5 µM] (inactive)

SMILES	Potency	activity change, negative = cytotoxicity
CCOc1ccccc1C(N)=O		4.2% (inactive)
O=S(=O)(O)c1ccc2nc(-c3ccccc3)[nH]c2c1	inactive	
OCCN1CCNCC1	inactive	
COC(c1ccccc1)(c1ccccc1)[C@H](Oc1nc(C)cc(C)n1)C(=O)O		8.48% [at 42.5 µM] (inactive)
CC(C)(C)c1ccc(O)c(C(C)(C)C)c1		-40.5% (inactive)
Cc1scc2c1N(C(=O)CN1CCN(C)CC1)c1ccccc1NC2=O		1.97% [at 42.5 µM] (inactive)
CCCNC(C)C(=O)Nc1ccccc1C (stereo not given)		0.733% [at 42.5 µM] (inactive)
O=C(O)CP(=O)(O)O		13.9% [at 42.5 µM] (inactive)
C[N+]1([O-])CCOCC1		4.4% (inactive)
c1ccc2c(c1)-c1cccc3c1c-2cc1ccccc13	inactive	
CC(=O)OCCOCCOCCOC(C)=O	inactive	
CCCCC(CC)COC(=O)CC(C(=O)OCC(CC)CCCC)S(=O)(=O)O (stereo not given)	70.8 µM (active) and 61.1 µM (active)	
CC1COC(=O)O1 (stereo not given)	inactive	
COc1cc(C(=S)N2CCOCC2)ccc1O		0.931% [at 42.5 µM] (inactive)
OCC(CO)N[C@H]1C[C@](O)(CO)[C@@H](O)[C@H](O)[C@H]1O		7.4% [at 42.5 µM] (inactive)
CCc1ccc(C(c2ccc(CC)cc2)C(Cl)Cl)cc1	inactive	
CCC(C)(Oc1ccc(C2(c3ccc(OC(C)(CC)C(=O)O)cc3)CCCCC2)cc1)C(=O)O (stereo not given)		13.4% [at 42.5 µM] (inactive)
Cc1cc(Cc2cc(C)cc(C(C)(C)C)c2O)c(O)c(C(C)(C)C)c1	39.8 µM (active) and 61.1 µM (active)	
CC1=C(C=O)C(C)(C)CC=C1		1.04% (inactive)
CC(=O)C1=C(C)[C@@H]2C[C@@]3(C1)[C@H](C)CC[C@H]3C2(C)C	inactive	
